# From the supplement of paper PMC8728848
# This excerpt belongs to a sample that is enriched for the strongest signals.
# B1: OS9 (Arabidopsis thaliana) (protein)
# chain: MRGSHHHHHHGMASMTGGQQMGRDLYDDDDKSRLQIFPAHLVGTFSRNNREPKYKIEFLPEDSPFHPGDNLESMVMLDKHGNRFLCYLPKEEKATSGWTSSQQNISTVMMETQQLVKLKTPDELLQPLSEKCLFRQEGWWSYEFCHQKYVRQLHVEDENKIVQEFFLGTFDPEATAAFNQTVSDASTDASQRYHSHVYTNGTTCDLTGSPAEVEVRFVCAETRAMVTSITELSTCKYALTVQCPTLCKHPLFQLEKPVSHTIHCNAIPVEEDATRNKEEQAVDESPKMIADS
# Tests used:
# Experiment in all cases: glycan array binding signal (z-score within array); higher = stronger binding
# Details in all cases: glycan notation: IUPAC condensed, linker removed; mutation: R201A
# Fuc(a1-2)Gal = target: Fuc(a1-2)Gal
# Procedure, shortened: (§1)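 The binding signal is a Z-score computed within each array and averaged over linkers. Arrays of the same protein sequence at different concentrations or buffers were also averaged together. Data originate from 3228 arrays in the Consortium for Functional Glycomics database, kept only where the protein sequence was available.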
# [1] = target: Fuc(a1-2)Gal(b1-3)GalNAc(b1-3)Gal(a1-4)Gal(b1-4)Glc
# Procedure, shortened: as §1
# [2] = target: Fuc(a1-2)Gal(b1-3)GalNAc(b1-4)[Neu5Ac(a2-3)]Gal(b1-4)Glc
# Procedure, shortened: as §1
# Fuc(a1-2)Gal(b1-4)Glc = target: Fuc(a1-2)Gal(b1-4)Glc
# Procedure, shortened: as §1
# [3] = target: Fuc(a1-2)[Gal(a1-3)]Gal(b1-3)GlcNAc
# Procedure, shortened: as §1
# [4] = target: Fuc(a1-2)[Gal(a1-3)]Gal(b1-4)GlcNAc(b1-2)Man(a1-3)[Fuc(a1-2)[Gal(a1-3)]Gal(b1-4)GlcNAc(b1-2)Man(a1-6)]Man(b1-4)GlcNAc(b1-4)GlcNAc
# Procedure, shortened: as §1
# [5] = target: Fuc(a1-2)[Gal(a1-3)]Gal(b1-4)GlcNAc(b1-3)[Fuc(a1-2)[Gal(a1-3)]Gal(b1-4)GlcNAc(b1-6)]GalNAc
# Procedure, shortened: as §1
# [6] = target: Fuc(a1-2)[Gal(a1-3)]Gal(b1-4)GlcNAc(b1-6)GalNAc
# Procedure, shortened: as §1
# [7] = target: Fuc(a1-2)[GalNAc(a1-3)]Gal(b1-4)GlcNAc(b1-2)Man(a1-3)[Fuc(a1-2)[GalNAc(a1-3)]Gal(b1-4)GlcNAc(b1-2)Man(a1-6)]Man(b1-4)GlcNAc(b1-4)[Fuc(a1-6)]GlcNAc
# Procedure, shortened: as §1
# [8] = target: Fuc(a1-2)[GalNAc(a1-3)]Gal(b1-4)GlcNAc(b1-3)Gal(b1-4)GlcNAc(b1-3)Gal(b1-4)GlcNAc
# Procedure, shortened: as §1
# [9] = target: Fuc(a1-3)[Gal(b1-4)]GlcNAc(b1-2)Man(a1-3)[Fuc(a1-3)[Gal(b1-4)]GlcNAc(b1-2)Man(a1-6)]Man(b1-4)GlcNAc(b1-4)[Fuc(a1-6)]GlcNAc
# Procedure, shortened: as §1
# [10] = target: Fuc(a1-3)[Gal3S(b1-4)]GlcNAc
# Procedure, shortened: as §1
# Fuc(a1-4)GlcNAc = target: Fuc(a1-4)GlcNAc
# Procedure, shortened: as §1
# Gal(a1-3)Gal(b1-4)GlcNAc = target: Gal(a1-3)Gal(b1-4)GlcNAc
# Procedure, shortened: as §1
# [11] = target: Gal(a1-3)Gal(b1-4)[Fuc(a1-3)]GlcNAc(b1-2)Man(a1-3)[Gal(a1-3)Gal(b1-4)[Fuc(a1-3)]GlcNAc(b1-2)Man(a1-6)]Man(b1-4)GlcNAc(b1-4)GlcNAc
# Procedure, shortened: as §1
# [12] = target: Gal(a1-4)Gal(b1-4)GlcNAc(b1-3)Gal(b1-4)Glc
# Procedure, shortened: as §1
# [13] = target: Gal(b1-3)GlcNAc(b1-2)Man(a1-3)[Gal(b1-3)GlcNAc(b1-2)Man(a1-6)]Man(b1-4)GlcNAc(b1-4)[Fuc(a1-6)]GlcNAc
# Procedure, shortened: as §1
# [14] = target: Gal(b1-3)GlcNAc(b1-2)Man(a1-3)[GlcNAc(b1-4)][Gal(b1-3)GlcNAc(b1-2)Man(a1-6)]Man(b1-4)GlcNAc(b1-4)GlcNAc
# Procedure, shortened: as §1
# [15] = target: Gal(b1-4)GlcNAc(b1-3)Gal(b1-3)GalNAc
# Procedure, shortened: as §1
# [16] = target: Gal(b1-4)GlcNAc(b1-3)Gal(b1-4)Glc
# Procedure, shortened: as §1
# [17] = target: Gal(b1-4)GlcNAc(b1-3)Gal(b1-4)GlcNAc(b1-3)Gal(b1-4)GlcNAc(b1-3)Gal(b1-4)GlcNAc(b1-3)Gal(b1-4)GlcNAc(b1-2)Man(a1-3)[Gal(b1-4)GlcNAc(b1-3)Gal(b1-4)GlcNAc(b1-3)Gal(b1-4)GlcNAc(b1-3)Gal(b1-4)GlcNAc(b1-3)Gal(b1-4)GlcNAc(b1-2)Man(a1-6)]Man(b1-4)GlcNAc(b1-4)GlcNAc
# Procedure, shortened: as §1
# [18] = target: Gal(b1-4)GlcNAc(b1-3)Gal(b1-4)GlcNAc(b1-3)Gal(b1-4)GlcNAc(b1-3)Gal(b1-4)GlcNAc(b1-3)Gal(b1-4)GlcNAc(b1-3)Gal(b1-4)GlcNAc(b1-2)Man(a1-3)[Gal(b1-4)GlcNAc(b1-3)Gal(b1-4)GlcNAc(b1-3)Gal(b1-4)GlcNAc(b1-3)Gal(b1-4)GlcNAc(b1-3)Gal(b1-4)GlcNAc(b1-3)Gal(b1-4)GlcNAc(b1-2)Man(a1-6)]Man(b1-4)GlcNAc(b1-4)GlcNAc
# Procedure, shortened: as §1
# Gal3S6S(b1-4)GlcNAc6S = target: Gal3S6S(b1-4)GlcNAc6S
# Procedure, shortened: as §1
# Gal6P(b1-4)GlcNAc = target: Gal6P(b1-4)GlcNAc
# Procedure, shortened: as §1
# GalNAc(a1-3)Gal = target: GalNAc(a1-3)Gal
# Procedure, shortened: as §1
# [19] = target: GalNAc(b1-3)Gal(a1-4)Gal(b1-4)GlcNAc
# Procedure, shortened: as §1
# GalNAc3S(b1-4)GlcNAc = target: GalNAc3S(b1-4)GlcNAc
# Procedure, shortened: as §1
# [20] = target: Glc(a1-6)Glc(a1-6)Glc(a1-6)Glc
# Procedure, shortened: as §1
# Glc(b1-4)Glc = target: Glc(b1-4)Glc
# Procedure, shortened: as §1
# GlcA(b1-3)GlcNAc = target: GlcA(b1-3)GlcNAc
# Procedure, shortened: as §1
# [21] = target: GlcNAc(b1-2)Man(a1-3)[GlcNAc(b1-2)Man(a1-6)]Man(b1-4)GlcNAc(b1-4)[Fuc(a1-6)]GlcNAc
# Procedure, shortened: as §1
# GlcNAc(b1-3)Fuc = target: GlcNAc(b1-3)Fuc
# Procedure, shortened: as §1
# GlcNAc(b1-3)Gal = target: GlcNAc(b1-3)Gal
# Procedure, shortened: as §1
# [22] = target: GlcNAc(b1-3)Gal(b1-4)GlcNAc
# Procedure, shortened: as §1
# [23] = target: GlcNAc(b1-3)Gal(b1-4)GlcNAc(b1-2)Man(a1-3)[GlcNAc(b1-3)Gal(b1-4)GlcNAc(b1-2)Man(a1-6)]Man(b1-4)GlcNAc(b1-4)[Fuc(a1-6)]GlcNAc
# Procedure, shortened: as §1
# [24] = target: GlcNAc(b1-4)Gal(b1-4)GlcNAc
# Procedure, shortened: as §1
# GlcNAc(b1-4)GlcNAc = target: GlcNAc(b1-4)GlcNAc
# Procedure, shortened: as §1
# [25] = target: GlcNAc(b1-4)GlcNAc(b1-4)GlcNAc
# Procedure, shortened: as §1
# GlcNAc(b1-6)GalNAc = target: GlcNAc(b1-6)GalNAc
# Procedure, shortened: as §1
# [26] = target: GlcNAc6S(b1-3)Gal(b1-4)GlcNAc
# Procedure, shortened: as §1
# [27] = target: Kdn(a2-3)Gal(b1-4)[Fuc(a1-3)]GlcNAc
# Procedure, shortened: as §1
# Man(a1-2)Man(a1-3)Man = target: Man(a1-2)Man(a1-3)Man
# Procedure, shortened: as §1
# [28] = target: Neu5Ac(a2-3)Gal(b1-3)GalNAc(b1-4)[Neu5Ac(a2-3)]Gal(b1-4)Glc
# Procedure, shortened: as §1
# [29] = target: Neu5Ac(a2-3)Gal(b1-3)GlcNAc(b1-2)[Neu5Ac(a2-3)Gal(b1-3)GlcNAc(b1-4)]Man(a1-6)[Neu5Ac(a2-3)Gal(b1-3)GlcNAc(b1-2)Man(a1-3)]Man(b1-4)GlcNAc(b1-4)GlcNAc
# Procedure, shortened: as §1
# [30] = target: Neu5Ac(a2-3)Gal(b1-3)GlcNAc6S
# Procedure, shortened: as §1
# Neu5Ac(a2-3)Gal(b1-4)Glc = target: Neu5Ac(a2-3)Gal(b1-4)Glc
# Procedure, shortened: as §1
# [31] = target: Neu5Ac(a2-3)Gal(b1-4)GlcNAc(b1-2)Man(a1-3)[Neu5Ac(a2-6)Gal(b1-4)GlcNAc(b1-2)Man(a1-6)]Man(b1-4)GlcNAc(b1-4)GlcNAc
# Procedure, shortened: as §1
# [32] = target: Neu5Ac(a2-3)Gal(b1-4)GlcNAc(b1-3)Gal(b1-4)GlcNAc
# Procedure, shortened: as §1
# [33] = target: Neu5Ac(a2-3)Gal(b1-4)[Fuc(a1-3)]GlcNAc(b1-3)Gal(b1-4)GlcNAc
# Procedure, shortened: as §1
# [34] = target: Neu5Ac(a2-6)Gal(b1-4)GlcNAc(b1-2)Man(a1-6)Man(b1-4)GlcNAc(b1-4)GlcNAc
# Procedure, shortened: as §1
# [35] = target: Neu5Ac(a2-6)Gal(b1-4)GlcNAc(b1-3)Gal(b1-4)GlcNAc(b1-3)GalNAc
# Procedure, shortened: as §1
# [36] = target: Neu5Ac(a2-6)Gal(b1-4)GlcNAc(b1-6)[Gal(b1-3)GlcNAc(b1-3)]Gal(b1-4)Glc
# Procedure, shortened: as §1
binder,measurement,setting,value
B1,glycan array binding signal (z-score),Fuc(a1-2)Gal,0.581
same,glycan array binding signal (z-score),[1],-0.131
same,glycan array binding signal (z-score),[2],-0.246
same,glycan array binding signal (z-score),Fuc(a1-2)Gal(b1-4)Glc,-0.732
same,glycan array binding signal (z-score),[3],-0.124
same,glycan array binding signal (z-score),[4],-0.237
same,glycan array binding signal (z-score),[5],1.25
same,glycan array binding signal (z-score),[6],-0.223
same,glycan array binding signal (z-score),[7],-0.739
same,glycan array binding signal (z-score),[8],2.49
same,glycan array binding signal (z-score),[9],3.48
same,glycan array binding signal (z-score),[10],0.043
same,glycan array binding signal (z-score),Fuc(a1-4)GlcNAc,2.18
same,glycan array binding signal (z-score),Gal(a1-3)Gal(b1-4)GlcNAc,-0.929
same,glycan array binding signal (z-score),[11],0.205
same,glycan array binding signal (z-score),[12],-0.456
same,glycan array binding signal (z-score),[13],-0.307
same,glycan array binding signal (z-score),[14],-0.686
same,glycan array binding signal (z-score),[15],-0.513
same,glycan array binding signal (z-score),[16],-0.35
same,glycan array binding signal (z-score),[17],-0.257
same,glycan array binding signal (z-score),[18],0.133
same,glycan array binding signal (z-score),Gal3S6S(b1-4)GlcNAc6S,3.98
same,glycan array binding signal (z-score),Gal6P(b1-4)GlcNAc,-0.208
same,glycan array binding signal (z-score),GalNAc(a1-3)Gal,1.39
same,glycan array binding signal (z-score),[19],2.17
same,glycan array binding signal (z-score),GalNAc3S(b1-4)GlcNAc,2.29
same,glycan array binding signal (z-score),[20],-1.12
same,glycan array binding signal (z-score),Glc(b1-4)Glc,2.1
same,glycan array binding signal (z-score),GlcA(b1-3)GlcNAc,1.54
same,glycan array binding signal (z-score),[21],0.257
same,glycan array binding signal (z-score),GlcNAc(b1-3)Fuc,0.403
same,glycan array binding signal (z-score),GlcNAc(b1-3)Gal,-0.422
same,glycan array binding signal (z-score),[22],-0.104
same,glycan array binding signal (z-score),[23],2.59
same,glycan array binding signal (z-score),[24],0.805
same,glycan array binding signal (z-score),GlcNAc(b1-4)GlcNAc,8.22
same,glycan array binding signal (z-score),[25],0.6
same,glycan array binding signal (z-score),GlcNAc(b1-6)GalNAc,-0.498
same,glycan array binding signal (z-score),[26],-0.224
same,glycan array binding signal (z-score),[27],0.82
same,glycan array binding signal (z-score),Man(a1-2)Man(a1-3)Man,0.874
same,glycan array binding signal (z-score),[28],-0.662
same,glycan array binding signal (z-score),[29],-1.14
same,glycan array binding signal (z-score),[30],-0.775
same,glycan array binding signal (z-score),Neu5Ac(a2-3)Gal(b1-4)Glc,2.08
same,glycan array binding signal (z-score),[31],-0.425
same,glycan array binding signal (z-score),[32],0.1
same,glycan array binding signal (z-score),[33],1.98
same,glycan array binding signal (z-score),[34],-0.225
same,glycan array binding signal (z-score),[35],0.709
same,glycan array binding signal (z-score),[36],-0.933
